# Data reported in PubChem BioAssay (NCI).
# This is part of a sample that, as a whole, favours compounds with a hit. Of some 83,000 tested, about 20% had one in any assay.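 Interpretation: 100, growth as untreated; towards 0, rising growth inhibition; 0, no net growth; 0 to -100, cell death. Compounds scoring below 10 were considered active.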 A number with no mark means an inactive call. Active and inactive are the calls of the source.
# Tested on: HL-60(TB) leukemia
# Assay: NCI-60 one-dose screen, 48 h (100 = growth as untreated, 0 = no growth, -100 = all killed)
# Conditions: 10 µM unless noted
row,Structure (SMILES),growth
1,Cn1cc(-c2nn3cc(-c4ccncc4)nc3s2)c2cc(Br)ccc21,17.3%
2,O=C(CSc1nc2ccccc2c(=O)n1CCc1ccccc1)Nc1ccc(S(=O)(=O)Nc2ccc(Cl)nn2)cc1,132%
3,O=C(Nc1ccc(Br)cc1)Nc1nc2ccc([N+](=O)[O-])cc2s1,-44.3% (active)
